# Assay outcomes deposited in PubChem BioAssay by The Scripps Research Institute Molecular Screening Center.
# PAFAH2 inh: inhibitors of human PAFAH2. Q99487. recombinant PAFAH2, FP-rhodamine activity probe, fluorescence polarization. inhibition, % at 3.39 µM. hit rate 0.99% among 340,000. AID 492956;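 active means inhibition above the mean over all tested compounds plus 3 SD, cut at about 30% in these data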;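 further: inhibitors block probe labeling of enzyme so polarization drops; 0% = enzyme with DMSO and 100% = wells lacking PAFAH2 protein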
# PAFAH1B2 FP inh: inhibitors of human PAFAH1B2; recombinant PAFAH1B2, FP-rhodamine activity probe, fluorescence polarization; inhibition, % at 3.39 µM; hit rate 1.2% among 340,000; P68402;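 active means inhibition above the mean of all tested compounds plus 3 SD, cut at about 24% in these data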;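 further: 0% = enzyme with DMSO and 100% = wells lacking PAFAH1B2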
# LYPLA1 inh: blocks human lysophospholipase 1, a PME1 counter-screen; O75608; recombinant LYPLA1, FP-Rh probe fluorescence polarization; inhibition, % at 5.9 µM; hit rate 0.16% among 320,000;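 active means inhibition above the mean of all tested compounds plus 3 SD, set per campaign, cut at about 14% in these data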;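 further: inhibitors block serine hydrolase probe labeling of LYPLA1 so polarization falls; 0% = enzyme with DMSO and 100% = wells lacking LYPLA1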
# pPAFAH FP inh: pPAFAH (human) enzyme inhibition; hit rate 1.5% among 330,000; inhibition, % at 3.39 µM; recombinant pPAFAH, FP-rhodamine probe fluorescence polarization; Q13093;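 active means inhibition above the mean inhibition across the screen plus 3 SD, cut at about 25% in these data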;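 further: inhibitors block binding of the rhodamine activity-based probe so polarization drops; 0% = enzyme with DMSO and 100% = wells lacking pPAFAH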
# LYPLA2 inh: blocks human lysophospholipase 2, a PME1 counter-screen | AID 2177 | hit rate 0.38% among 320,000 | inhibition, % at 5.9 µM | O95372 | recombinant LYPLA2, FP-Rh probe fluorescence polarization;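 active means inhibition above the screen-wide mean plus 3 SD, limit set per campaign, cut at about 26% in these data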;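 further: 0% = LYPLA2 with DMSO and 100% = wells lacking LYPLA2 enzyme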
# Target sequence (O95372 whole entry, looked up): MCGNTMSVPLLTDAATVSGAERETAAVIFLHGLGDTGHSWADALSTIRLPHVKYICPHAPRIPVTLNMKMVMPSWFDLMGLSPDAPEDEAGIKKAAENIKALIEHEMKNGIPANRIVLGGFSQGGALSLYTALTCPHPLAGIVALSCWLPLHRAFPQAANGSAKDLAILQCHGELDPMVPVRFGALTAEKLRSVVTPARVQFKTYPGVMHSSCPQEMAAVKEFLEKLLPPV
# PAFAH1B3 inh: PAFAH1B3 (human) inhibition; Q15102; recombinant PAFAH1B3, FP-rhodamine probe, fluorescence polarization; inhibition, % at 3.39 µM; hit rate 0.28% among 340,000; AID 492972;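 active means inhibition above the screen-wide average of all tested compounds plus 3 SD, cut at about 25% in these data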;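 further: 0% = enzyme with DMSO only and 100% = wells lacking PAFAH1B3 protein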
# Target sequence (Q15102 whole entry, looked up): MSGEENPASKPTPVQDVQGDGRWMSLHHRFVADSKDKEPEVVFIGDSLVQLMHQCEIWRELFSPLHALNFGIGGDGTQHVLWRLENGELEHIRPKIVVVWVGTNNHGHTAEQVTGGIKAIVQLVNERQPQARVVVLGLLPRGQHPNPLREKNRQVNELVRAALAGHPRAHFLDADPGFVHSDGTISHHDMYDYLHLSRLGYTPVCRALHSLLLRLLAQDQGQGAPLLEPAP
# PAFAH2 confirm: PAFAH2 (human) inhibition, confirmed. inhibition, % at 3.39 µM. recombinant PAFAH2, FP-rhodamine activity probe, fluorescence polarization. shares compounds with PAFAH2 inh. hit rate 65% among 2,300;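 active means mean inhibition over three repeats above a set limit taken from the earlier primary screen, cut at about 30% in these data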;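 further: inhibitor blocks binding of rhodamine activity probe so polarization falls; 0% = enzyme with DMSO and 100% = wells lacking PAFAH2 protein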
# The depositor's hits bear a star; . = no result shown. An excerpt weighted towards active compounds, which were near 2.9% of everything screened.
SMILES,PAFAH2 inh,PAFAH1B2 FP inh,LYPLA1 inh,pPAFAH FP inh,LYPLA2 inh,PAFAH1B3 inh,PAFAH2 confirm
COC/C=C/C1=CC2=CC(=O)C(C)(OC(=O)c3cccs3)C(=O)C2=CO1 (stereo unspecified),.,.,-3,13,-6,.,.
Cc1cccc(C(C)C)c1NC(=O)COC(=O)CN1C(=O)C2CC=CCC2C1=O (stereo unspecified),53*,2,0,4,6,4,37*
Cc1ccc(C(=O)OCC(=O)NCCC2=CCCCC2)s1,61*,1,-2,20,-8,-1,60*
O=C(COC(=O)C1=COCCO1)Nc1ccc2c(c1)OCO2,69*,3,0,6,0,5,52*
COc1ccc(N2CCN(C(=O)CSc3ccc(C)cc3)CC2)cc1,1,4,1,5,10,8,.
CCCCNC(=O)c1onc(CSc2ccccc2C)c1C(=O)O,30*,12,3,4,0,8,35*
COc1cccc(/C=C/C(=O)OCC(=O)NC2CCCCCCC2)c1,96*,7,.,14,.,1,82*
Nc1cccc(C(=O)OCC(=O)NC2CCCc3ccccc32)c1 (stereo unspecified),53*,-3,-4,11,4,4,28
Cc1ccc(C(=O)OCC(=O)NCc2cccs2)cc1C,54*,3,-3,7,4,-2,51*
CC(=O)c1ccc(OCc2cc(C(=O)N(C)Cc3nc4c(C)cccc4[nH]3)no2)cc1,6,-1,2,3,11,11,.
COc1ccc(C(=O)OCC(=O)NCCc2ccc(F)cc2)cc1S(=O)(=O)N1CCOCC1,66*,8,.,7,.,13,47*
Cc1cc(C(=O)OCC(=O)Nc2ccc(F)c(F)c2F)c(C)o1,52*,6,-2,9,-3,3,50*
COc1ccc(N2C(=O)C(CC(=O)O)S/C2=C\C(C)=O)cc1 (stereo unspecified),-2,3,2,0,3,2,.
CCOc1cc(C(=O)OCC(=O)Nc2cc(C)on2)ccc1OCC(C)C,33*,0,3,0,6,7,29
Cc1cccc(-n2ncc3c(N4CCC(C)CC4)ncnc32)c1,5,3,-5,-1,5,3,.
COc1ccc(C(CNC(=O)c2cccc(S(=O)(=O)N3CCCC3)c2)N2CCCC2)cc1 (stereo unspecified),-3,4,1,2,7,11,.
O=c1oc(-c2ccc(Br)cc2)nc2ccccc12,76*,-5,2,-6,7,4,70*
Cc1ccc(-c2c3c(nc4sc(C(N)=O)c(N)c24)CCCC3)o1,4,-3,2,20,7,5,.
COc1ccc(N2CCN(C(=O)Nc3ccccc3Cl)CC2)cc1,7,3,0,-5,-4,3,.
O=C(N/N=C/c1cc(Cl)cc([N+](=O)[O-])c1O)c1ccc2c(c1)OCO2,10,-1,-6,12,-10,11,.
CCn1c(=O)c(CCC(=O)NCC2CCCO2)c(C)c2c(C)nn(-c3ccccc3)c21 (stereo unspecified),-4,6,4,1,10,14,.
COc1ccc(C(=O)OCC(=O)NCc2ccco2)cc1S(=O)(=O)N1CCN(c2cccc(Cl)c2)CC1,32*,0,-8,15,6,9,35*
Cc1cc(C(=O)OCC(=O)Nc2ccc(F)cc2)c(C)o1,79*,1,3,7,5,6,78*
O=C(COC(=O)/C=C/c1ccccc1)Nc1ccc2c(c1)OCCO2,69*,4,-1,8,0,-7,56*
COc1ccc(NS(=O)(=O)c2cc([N+](=O)[O-])ccc2NN=Cc2ccccc2OCC(=O)O)cc1,49*,8,.,21,.,14,22
SMILES,PAFAH2 inh,PAFAH1B2 FP inh,LYPLA1 inh,pPAFAH FP inh,LYPLA2 inh,PAFAH1B3 inh,PAFAH2 confirm
CC(C)c1ccc(NC2CCCN(C(=O)c3ccc4nccnc4c3)C2)cc1 (stereo unspecified),0,4,2,5,6,0,.
COc1ccc(S(=O)(=O)Nc2ncccc2C)c2ccccc12,0,-1,1,-1,3,0,.
O=[N+]([O-])c1ccc(N2CCN(c3ccccc3)CC2)cc1,-5,2,-1,2,-3,9,.
COC(=O)c1ccc(NC(=O)CN2CCN(S(=O)(=O)c3ccc(Br)cc3)CC2)cc1,-3,19,-3,2,-3,4,.
Cc1ccc(/C=c2\sc3nc(-c4ccco4)nn3c2=O)o1,39*,5,-2,20,-6,9,1
O=C(COC(=O)/C=C/c1ccccc1Cl)NCCc1ccc(Cl)cc1Cl,66*,1,-5,6,-13,6,52*
